# Where “and” joins values, the source holds several entries; their conditions need not be identical. Identical values can stand only once. Calls of active or inactive are those of the source.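 How the source made its calls, unless noted: active means compounds whose cell count with miR-34 switched on is under 0.7 times the count with it off; inactive means the rest.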
# Assays:
# [1] = sensitizers of A549 cells to miR-34 induction, primary screen, imaging, A549 dox-inducible miR-34, nuclei and caspase counts (AID 1347080); conditions: A549 miR-34 inducible, Hoechst nuclei count, 48 h
# [2] = survival rescue of mitochondrial mutant cells in low glucose, primary screen, MELAS cybrids, Rieske KO mouse fibroblasts, CellTiter-Glo (AID 1508586;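 active means mean z-score across replicates of 1.96 or higher in either the MELAS or the Rieske mutant cell line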;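 further: z relative to plate mean and SD of compound and empty wells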)
# [3] = molecular target: NAD(+) hydrolase SARM1 (Homo sapiens) (UniProt Q6SZW1); assay: SARM1 TIR NADase inhibitors, cell lysate, NAD-Glo luminescence (AID 1508614;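 active means compound whose remaining NAD level is above about 45 nM, limit read from the data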); conditions: SAM-TIR HEK293T lysate NADase, at 1 µM, stronger effect = higher value
# Sequence of NAD(+) hydrolase SARM1 (Homo sapiens) (Q6SZW1 whole entry, looked up, the tested form may be a part): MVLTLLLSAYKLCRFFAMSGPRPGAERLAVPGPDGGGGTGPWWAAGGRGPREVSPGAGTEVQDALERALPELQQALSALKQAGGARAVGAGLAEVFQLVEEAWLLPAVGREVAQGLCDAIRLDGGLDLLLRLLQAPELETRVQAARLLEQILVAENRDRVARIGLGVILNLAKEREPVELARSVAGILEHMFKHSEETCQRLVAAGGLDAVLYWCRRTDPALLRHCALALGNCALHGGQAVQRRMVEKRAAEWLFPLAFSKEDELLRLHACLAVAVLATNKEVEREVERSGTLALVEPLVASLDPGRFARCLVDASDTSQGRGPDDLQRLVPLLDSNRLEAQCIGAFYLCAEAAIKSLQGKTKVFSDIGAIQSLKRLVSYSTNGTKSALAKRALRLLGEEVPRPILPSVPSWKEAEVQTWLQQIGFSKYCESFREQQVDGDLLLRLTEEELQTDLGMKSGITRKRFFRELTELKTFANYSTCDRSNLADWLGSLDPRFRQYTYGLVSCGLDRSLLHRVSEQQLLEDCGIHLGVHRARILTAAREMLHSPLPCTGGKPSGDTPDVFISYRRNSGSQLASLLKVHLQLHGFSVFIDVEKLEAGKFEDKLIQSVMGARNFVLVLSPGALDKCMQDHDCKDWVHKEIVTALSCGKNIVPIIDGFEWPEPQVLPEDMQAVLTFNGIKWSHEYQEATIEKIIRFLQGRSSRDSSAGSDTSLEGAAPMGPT
# [4] = molecular target: Mitogen-activated protein kinase 7 (Homo sapiens) (UniProt Q13164); assay: ERK5 transactivation activators in reporter cells, primary screen, cell-based, HTS (AID 1508626;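 active means luciferase signal above three times the same-plate solvent-only control wells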;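 further: luciferase driven by Gal4-ERK5 fusion binding five Gal4 sites before minimal TATA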); conditions: HeLa Gal4-ERK5 transactivation, 18 h, at 5 µM, stronger effect = higher value
# Sequence of Mitogen-activated protein kinase 7 (Homo sapiens) (Q13164 whole entry, looked up, the tested form may be a part): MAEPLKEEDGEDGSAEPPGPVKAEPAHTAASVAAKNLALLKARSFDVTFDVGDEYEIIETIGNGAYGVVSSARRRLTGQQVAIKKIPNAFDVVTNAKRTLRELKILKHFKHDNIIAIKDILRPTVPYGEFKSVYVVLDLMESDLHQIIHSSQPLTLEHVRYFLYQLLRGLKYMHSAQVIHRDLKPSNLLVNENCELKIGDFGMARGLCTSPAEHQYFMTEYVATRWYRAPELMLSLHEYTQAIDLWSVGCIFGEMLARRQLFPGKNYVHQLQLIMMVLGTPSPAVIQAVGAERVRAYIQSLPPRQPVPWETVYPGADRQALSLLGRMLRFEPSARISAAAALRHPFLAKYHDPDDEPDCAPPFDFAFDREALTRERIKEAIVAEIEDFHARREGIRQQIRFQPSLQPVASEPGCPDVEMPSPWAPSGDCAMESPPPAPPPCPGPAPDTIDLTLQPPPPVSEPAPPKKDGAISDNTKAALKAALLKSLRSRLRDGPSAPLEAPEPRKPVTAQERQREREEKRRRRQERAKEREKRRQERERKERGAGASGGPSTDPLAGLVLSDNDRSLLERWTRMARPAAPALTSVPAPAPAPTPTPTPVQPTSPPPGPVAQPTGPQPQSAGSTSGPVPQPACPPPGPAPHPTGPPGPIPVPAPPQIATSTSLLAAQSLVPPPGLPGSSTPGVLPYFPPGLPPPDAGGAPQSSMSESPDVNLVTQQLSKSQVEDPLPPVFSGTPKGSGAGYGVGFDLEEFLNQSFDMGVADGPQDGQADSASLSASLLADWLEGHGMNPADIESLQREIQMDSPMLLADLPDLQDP
# [5] = viability rescue of complex I mutant cybrids, primary screen, cell-based, galactose medium, ATP luminescence (AID 1645843;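 active means z-score of at least 1.8 in each of two replicates, scored against plate mean and spread of sample wells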;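 further: positive z means more ATP and so rescue of galactose-driven cybrid death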); conditions: complex I mutant cybrid cells, 72 h, stronger effect = higher value
# [6] = LFS_MB_P medulloblastoma growth inhibition, cell-based, chromothripsis tumors, cisplatin or BGB combos (AID 1671449; in the data active means inhibition above about 80%;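 further: cells exposed for 96 hours; 0% = vehicle DMSO and 100% = killing by high DMSO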); conditions: LFS_MB_P medulloblastoma cells
# [7] = HDN33 neuroblastoma growth inhibition, cell-based, chromothripsis tumors, cisplatin or BGB combos (AID 1671450; in the data active means inhibition above about 80%;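 further: cells exposed to compound for four days; 0% = vehicle DMSO and 100% = cell killing by high DMSO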); conditions: HDN33 neuroblastoma cells, stronger effect = higher value
# [8] = ICB984 medulloblastoma cell growth inhibition, synergistic combos for chromothripsis tumors, cisplatin or BGB combos (AID 1671451; call rule not given here;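 further: cells exposed for 96 hours before readout; 0% = vehicle DMSO and 100% = killing by high DMSO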); conditions: ICB984 medulloblastoma cells, drug combinations, stronger effect = higher value
# [9] = LFS_MB_1R medulloblastoma cell growth inhibition, synergistic combos for chromothripsis tumors, cisplatin or BGB combos (AID 1671452; in the data active means inhibition above about 80%;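 further: cells exposed for 96 hours before readout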); conditions: LFS_MB_1R medulloblastoma cells, stronger effect = higher value
# [10] = HTB85 osteosarcoma cell growth inhibition, synergistic combos for chromothripsis tumors, BGB or cisplatin IC20 combos (AID 1671453; in the data active means inhibition above about 80%;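 further: cells exposed for 96 hours before readout; 0% = vehicle DMSO and 100% = high DMSO killing control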); conditions: HTB85 osteosarcoma cells, drug combinations, stronger effect = higher value
# [11] = CRL2098 osteosarcoma cell growth inhibition, synergistic combos for chromothripsis tumors, BGB or cisplatin IC20 combos (AID 1671454; in the data active means inhibition above about 80%;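 further: cells exposed for 96 h before readout; 0% = vehicle DMSO and 100% = killing by high DMSO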); conditions: CRL2098 osteosarcoma cells, drug combinations, stronger effect = higher value
# [12] = HD-MB03 medulloblastoma cell growth inhibition, synergistic combos for chromothripsis tumors, BGB or cisplatin IC20 combos (AID 1671455; in the data active means inhibition above about 83%;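 further: 0% = vehicle DMSO and 100% = high DMSO as cytotoxic control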); conditions: HD-MB03 medulloblastoma cells, stronger effect = higher value
# [13] = stronger effect = lower value, cell number ratio, induced over uninduced
# [14] = measured here: relative caspase fold change +Dox/-Dox
# [15] = measured here: total cells with miR-34 induction, stronger effect = lower value
# [16] = measured here: total cells without miR-34 induction
# [17] = MELAS cybrid survival, CellTiter-Glo 48 h, stronger effect = higher value
# [18] = Rieske KO mouse fibroblast survival, CellTiter-Glo 72 h
# [19] = measured here: combination with BGB IC40, at 0.05 µM
smiles,measurement,setting,value
Cc1c(Cl)cccc1Nc1ccccc1C(=O)O,fold change,[1]; [13],0.957 (inactive) and 1.02 (inactive) and 0.935 (inactive)
same,fold change,[1]; [14],1 and 0.422 and 1.23
same,cell count,[1]; [15],9330 and 8170 and 9290
same,cell count,[1]; [16],9750 and 8010 and 9940
same,z-score,[2]; [17],-0.324 (inactive) and 0.232 (inactive) and 0.0953 (inactive)
same,z-score,[2]; [18],-0.0198 and -0.0599 and -0.617
same,remaining NAD,[3],10 nM (inactive)
same,luciferase signal,[4],52 AU (inactive)
same,z-score,[5],1.29 (inactive)
COc1ccc(C(=O)NCc2ccc(OCCN(C)C)cc2)cc1OC,fold change,[1]; [13],0.832 (inactive) and 1.01 (inactive) and 0.841 (inactive)
same,fold change,[1]; [14],0.68 and 1.38 and 1.73
same,cell count,[1]; [15],8010 and 10500 and 9070
same,cell count,[1]; [16],9630 and 10400 and 10800
same,z-score,[2]; [17],0.424 (inactive) and 1.16 (inactive)
same,z-score,[2]; [18],-0.0117 and -0.161
same,remaining NAD,[3],14 nM (inactive)
same,z-score,[5],0.35 (inactive) and 0.59 (inactive)
COC(=O)N/N=C/c1c[n+]([O-])c2ccccc2[n+]1[O-],fold change,[1]; [13],0.833 (inactive) and 0.91 (inactive)
same,fold change,[1]; [14],6.83 and 1.15
same,cell count,[1]; [15],10200 and 7650
same,cell count,[1]; [16],12300 and 8400
same,z-score,[2]; [17],0.937 (inactive) and 0.871 (inactive)
same,z-score,[2]; [18],0.153 and -0.0791
same,remaining NAD,[3],10 nM (inactive)
same,luciferase signal,[4],172 AU (inactive)
same,z-score,[5],0.34 (inactive)
CC1(C)S[C@@H]2[C@H](NC(=O)[C@H](N)c3ccccc3)C(=O)N2[C@H]1C(=O)O,fold change,[1]; [13],0.937 (inactive) and 0.929 (inactive) and 0.871 (inactive)
same,fold change,[1]; [14],0.845 and 0.857 and 1.14
same,cell count,[1]; [15],8790 and 10800 and 9210
same,cell count,[1]; [16],9380 and 11700 and 10600
same,z-score,[2]; [17],0.56 (inactive) and 0.538 (inactive)
same,z-score,[2]; [18],-0.285 and -0.0992
same,remaining NAD,[3],10 nM (inactive)
same,luciferase signal,[4],44 AU (inactive)
same,z-score,[5],0.415 (inactive)
NC(=NCCCCCCN=C(N)/N=C(\N)Nc1ccc(Cl)cc1)/N=C(\N)Nc1ccc(Cl)cc1,fold change,[1]; [13],0.918 (inactive) and 0.785 (inactive)
same,fold change,[1]; [14],1.13 and 3.13
same,cell count,[1]; [15],1670 and 3350
same,cell count,[1]; [16],1820 and 4270
same,z-score,[2]; [17],-4.55 (inactive)
same,z-score,[2]; [18],-0.0121
same,luciferase signal,[4],32 AU (inactive)
CC(=O)OC/C=C(C)/C=C/C=C(C)/C=C/C1=C(C)CCCC1(C)C,fold change,[1]; [13],0.9 (inactive)
same,fold change,[1]; [14],1.05
same,cell count,[1]; [15],10300
same,cell count,[1]; [16],11500
same,z-score,[2]; [17],-0.677 (inactive)
same,z-score,[2]; [18],-0.15
same,remaining NAD,[3],10 nM (inactive)
same,luciferase signal,[4],96 AU (inactive)
same,z-score,[5],-0.205 (inactive)
CC(Oc1c(Cl)cccc1Cl)C1=NCCN1 (stereo not drawn),fold change,[1]; [13],0.89 (inactive) and 0.878 (inactive) and 0.898 (inactive)
same,fold change,[1]; [14],0.839 and 1.76 and 1.47
same,cell count,[1]; [15],9080 and 9420 and 9240
same,cell count,[1]; [16],10200 and 10700 and 10300
same,z-score,[2]; [17],-0.146 (inactive) and 0.131 (inactive)
same,z-score,[2]; [18],-0.104 and -1.04
same,remaining NAD,[3],10 nM (inactive)
same,z-score,[5],0.71 (inactive) and 0.175 (inactive)
CC1CCc2cc(F)cc3c(=O)c(C(=O)O)cn1c23 (stereo not drawn),fold change,[1]; [13],0.911 (inactive) and 0.884 (inactive) and 0.854 (inactive)
same,fold change,[1]; [14],1.2 and 1.04 and 2.46
same,cell count,[1]; [15],8860 and 8230 and 11600
same,cell count,[1]; [16],9730 and 9310 and 13600
same,z-score,[2]; [17],-0.14 (inactive) and 1.18 (inactive)
same,z-score,[2]; [18],-0.162 and -0.0831
same,remaining NAD,[3],10 nM (inactive)
same,luciferase signal,[4],60 AU (inactive)
same,inhibition,"[6]; at 0.5 µM, stronger effect = higher value",39.2% (inactive) and -31.9% (inactive)
same,inhibition,"[6]; measured here: combination with BGB IC20, at 0.005 µM",-29.5% and 27.9%
same,inhibition,"[6]; measured here: combination with BGB IC40, at 0.005 µM",-17.3% and 13.7%
same,inhibition,[6]; [19],-16.4% and 38.8%
same,inhibition,"[6]; measured here: combination with cisplatin, at 0.5 µM, stronger effect = higher value",98.2% and -27%
same,inhibition,"[6]; measured here: combination with cisplatin, at 5 µM, stronger effect = higher value",-36.8% and -23.2%
same,inhibition,"[7]; BGB combo, at 5 µM",-3.97% and 10%
same,inhibition,[7]; at 0.5 µM,3.55% (inactive) and 8.84% (inactive)
same,inhibition,"[7]; cisplatin combo, at 5 µM",2.48% and 8.76%
same,inhibition,"[7]; measured here: with BGB IC20 combination, at 0.5 µM",18.5% and 19.1%
same,inhibition,"[7]; measured here: with cisplatin IC20 combination, at 0.5 µM",-0.119% and -5.91%
same,inhibition,"[7]; single agent, at 5 µM",0.699% and -7.13%
same,inhibition,"[8]; BGB IC20 combo, at 0.005 µM",-7.37% and -18.9%
same,inhibition,"[8]; BGB IC40 combo, at 0.005 µM",-12.9% and -43.9%
same,inhibition,"[8]; BGB IC40 combo, at 0.05 µM",-20% and -12.5%
same,inhibition,[8]; at 0.5 µM,-19.2% (inactive) and -16.4% (inactive)
same,inhibition,"[8]; cisplatin combo, at 0.05 µM",-20% and -16.9%
same,inhibition,"[8]; cisplatin combo, at 0.5 µM",-31% and -15.5%
same,inhibition,"[8]; cisplatin combo, at 5 µM",-18.9% and -31.7%
same,inhibition,"[8]; measured here: 5 uM single agent, at 5 µM",-15.3% and -14.5%
same,inhibition,[9]; at 0.5 µM,-3.56% (inactive) and 7.41% (inactive)
same,inhibition,[9]; [19],-7.45% and -3.94%
same,inhibition,"[9]; measured here: combination with cisplatin, at 0.5 µM",23.1% and 16.6%
same,inhibition,"[9]; measured here: combination with cisplatin, at 5 µM",7.04% and -25.3%
same,inhibition,[10]; at 0.5 µM,-21.3% (inactive) and 5.14% (inactive)
same,inhibition,"[10]; measured here: with BGB IC20, at 0.5 µM",-53.3% and -0.618%
same,inhibition,"[10]; measured here: with BGB IC20, at 5 µM",-33.8% and -1.4%
same,inhibition,"[10]; measured here: with cisplatin IC20, at 0.5 µM",-16.2% and -0.916%
same,inhibition,"[10]; measured here: with cisplatin IC20, at 5 µM",-23.6% and -6.11%
same,inhibition,"[10]; single agent, at 5 µM",-1.52% and 15.2%
same,inhibition,[11]; at 0.5 µM,-7.35% (inactive) and -5.05% (inactive)
same,inhibition,"[11]; measured here: combination with BGB at IC20, at 0.5 µM",15.7% and -0.776%
same,inhibition,"[11]; measured here: combination with cisplatin at IC20, at 0.5 µM",-17.1% and 17.1%
same,inhibition,[12]; at 0.5 µM,-4.42% (inactive) and 1.31% (inactive)
same,inhibition,"[12]; measured here: combo with BGB at IC20, at 0.5 µM",-11.9% and -3.2%
same,inhibition,"[12]; measured here: combo with cisplatin at IC20, at 0.5 µM",7.79% and 0.674%
